Test results: PMC4336329 (PLoS ONE, 2015)
The campaign covered roughly 310,000 compounds. About 14,000 (4.5%) showed an effect of 50% or more. Effects have a minus sign here. This excerpt belongs to a sample that is enriched for strong results.

Target: human ether-à-go-go-related gene (hERG) potassium channel (human, UniProt Q12809)
Assay: primary screen, population patch clamp on CHO cells stably expressing hERG; higher = less effect of the substance
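Note: peak tail current of the secondary pulse compared with the same well before compound.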

human ether-à-go-go-related gene (hERG) potassium channel, sequence (Q12809 whole entry, looked up): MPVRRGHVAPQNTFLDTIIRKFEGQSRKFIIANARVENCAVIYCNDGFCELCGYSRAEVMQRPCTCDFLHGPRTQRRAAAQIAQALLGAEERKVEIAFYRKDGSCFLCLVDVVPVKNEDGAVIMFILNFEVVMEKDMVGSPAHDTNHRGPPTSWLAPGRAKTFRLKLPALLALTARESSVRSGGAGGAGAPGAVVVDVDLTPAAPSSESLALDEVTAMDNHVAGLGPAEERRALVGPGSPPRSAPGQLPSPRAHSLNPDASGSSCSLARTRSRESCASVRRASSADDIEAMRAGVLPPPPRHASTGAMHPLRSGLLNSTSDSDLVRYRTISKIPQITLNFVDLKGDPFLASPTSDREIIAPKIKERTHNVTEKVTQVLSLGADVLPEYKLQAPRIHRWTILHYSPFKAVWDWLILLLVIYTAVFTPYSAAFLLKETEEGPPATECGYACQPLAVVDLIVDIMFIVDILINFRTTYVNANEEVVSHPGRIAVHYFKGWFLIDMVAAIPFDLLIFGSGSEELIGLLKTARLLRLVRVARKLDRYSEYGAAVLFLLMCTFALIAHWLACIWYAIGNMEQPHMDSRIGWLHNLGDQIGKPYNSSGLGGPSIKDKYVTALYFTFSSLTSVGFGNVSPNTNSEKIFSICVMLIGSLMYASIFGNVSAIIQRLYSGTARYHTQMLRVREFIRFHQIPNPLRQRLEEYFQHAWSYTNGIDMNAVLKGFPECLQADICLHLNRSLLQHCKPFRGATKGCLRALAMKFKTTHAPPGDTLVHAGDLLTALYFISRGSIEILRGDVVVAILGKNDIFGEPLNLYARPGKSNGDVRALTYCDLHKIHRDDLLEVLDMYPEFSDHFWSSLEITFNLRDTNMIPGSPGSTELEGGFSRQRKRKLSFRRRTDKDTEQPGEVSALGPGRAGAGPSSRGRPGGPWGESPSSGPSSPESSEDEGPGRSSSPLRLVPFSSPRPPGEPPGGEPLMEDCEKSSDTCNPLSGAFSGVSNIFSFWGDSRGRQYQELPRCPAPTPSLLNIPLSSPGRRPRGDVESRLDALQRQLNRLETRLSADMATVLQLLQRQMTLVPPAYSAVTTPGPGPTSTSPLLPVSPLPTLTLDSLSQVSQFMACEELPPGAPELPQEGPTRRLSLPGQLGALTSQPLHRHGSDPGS

Compound	hERG current change (%, negative = inhibition) at 10uM [%]
O=c1c2ccccc2n2c(-c3cccc(Cl)c3)nnc2n1Cc1ccccc1	-11.8
CC1CC(Nc2ccccc2N)=CC(=O)O1 (stereo not shown)	11.7
Fc1ccc(CN2CCN(c3ncccn3)CC2)cc1	-3.32
C#CCOCCOCCOCCNc1nc(N2CCN(C(=O)CCCCCCCCCCNC(=O)Cn3cc(C[C@@H](C)O)nn3)CC2)nc(N2CCN(C(=O)CCCCCCCCCCNC(=O)[C@@H](CCSC)n3cc(CCO)nn3)CC2)n1	10.1
C/C=C/c1ccc(OCCOCCOc2cccc3cccnc23)c(OC)c1	-50.5
Cc1ccc(-n2c3c(cc(C(=O)NCc4ccco4)c2=O)C(=O)CCC3)cc1	-53.8
O=c1oc2ccccc2c(N2CCCCC2)c1CN1CCCC1	-54.4
Cc1csc(NC(=O)c2nc(-c3ccccc3)n(-c3ccccc3)n2)n1	-79.2
CCc1ccc(-c2cc(C(=O)N/N=C/c3ccccn3)[nH]n2)cc1	-41.7
C=CCn1cnc2scc(-c3ccc(C)cc3)c2c1=O	-10.4
Cc1cc(C)c[n+](-c2[nH]c(=O)sc2/C=N/N=C(\N)[S-])c1	22
Cc1sc2nc(SCC(=O)NCc3ccco3)n(-c3ccccc3)c(=O)c2c1C	8.63
COc1ccc(CN(C)C(=O)c2ccc(NS(=O)(=O)c3ccc(F)cc3)cc2)c(OC)c1	3.52
C/C(=N\NC(=O)c1ccc([N+](=O)[O-])cc1)c1cccc([N+](=O)[O-])c1	5.82
c1ccc2c(c1)CCN(c1nc(CN3CCOCC3)nc3sc4c(c13)CCCC4)C2	-60.2
CCc1cccc(N(C(=O)c2csnn2)C(C(=O)NC(C)(C)C)c2ccccn2)c1 (stereo not shown)	1.65
Cc1ccccc1S(=O)(=O)Cc1ccc(C(=O)NCCN2CCN(Cc3ccccc3)CC2)o1	-61.9
CCOc1ccc(CN2CCN(Cc3cccc4c3OCO4)CC2CCO)cc1 (stereo not shown)	-77.4
C[C@@H](CN1CCC(Cc2ccccc2)CC1)[C@@H](O)c1ccc(O)cc1.Cl	-71.3
COc1cc(C)c(Br)cc1S(=O)(=O)N1CCCC1	-22.1
Cc1cc(N2CCOCC2)nc2ccc(Cl)cc12	9.25
CN(C(=O)CC1C(=O)NCCN1Cc1ccc(F)cc1Cl)C1CCCCC1 (stereo not shown)	-2.68
CCOc1ccccc1C(=O)NC1CC2CCCC(C1)N2Cc1ccccc1 (stereo not shown)	-54.5

Compound	hERG current change (%, negative = inhibition) at 10uM [%]
CCC12OC(=N)C(C#N)(C1C)C(C#N)(C#N)C(c1ccccc1)O2 (stereo not shown)	2.68
Cc1ncc(CO)c(/C=N/Nc2cccc(Cl)n2)c1O.Cl	8.89
N#Cc1ccccc1CSCCNC(=O)Cc1c(F)cccc1Cl	15.8
S=C(Nc1cccc(Cl)c1)N(CCCN1CCCC1)Cc1cccn1Cc1ccc(Cl)cc1	-22.7
Cc1ccc2c(c1)C1CN(C)CCC1N2S(=O)(=O)c1ccc(C(C)C)cc1 (stereo not shown)	-73.4
CC1CC(C)CN(C(=O)c2cc(S(=O)(=O)N3CCCCC3)ccc2Cl)C1 (stereo not shown)	-37.7
COc1ccc(CCC(=O)Nc2cccc(Cl)c2)cc1	-1.25
COc1ccc(OCCn2ccnc2)cc1	12.4
O=C(NCc1ccc2c(c1)OCO2)c1cc(-c2ccccn2)nc2ccccc12	4.41
Oc1c(N=NC(=S)Nc2ccccc2F)c2ccccc2n1Cc1ccc(F)cc1	18.7
COc1ccc2[nH]c(=O)c(CN(CC3CCCO3)C(=O)Nc3ccccc3)cc2c1 (stereo not shown)	-2.72
O=C1N(Cc2ccccc2F)c2ccccc2C12OCCCO2	10.9
Nc1ccncc1	5
Br.C=CCN1CCc2cc(O)c(O)cc2C(c2ccccc2)C1 (stereo not shown)	-23.9
CCn1c(SCC(=O)Nc2ccc(OC)cc2)nc2nc3c(cc2c1=O)COC(C)(C)C3	-72.6
C=C(C)COc1ccc2c(C)c(CCC(=O)N3C[C@H]4C[C@@H](C3)c3cccc(=O)n3C4)c(=O)oc2c1	-60.4
Cc1cc(C)cc(NC(=O)CN2CCN(C(=O)C3CCCO3)CC2)c1 (stereo not shown)	7.51
Cc1cccc(-c2cccc(NC(=O)C3CCCN(C(=O)c4ocnc4C)C3)c2)c1 (stereo not shown)	-53
Cc1ccc(NC(=O)CCN2C(=O)C3C4CCC(C4)C3C2=O)cc1[N+](=O)[O-] (stereo not shown)	-0.749
COc1cccc(C(O)Cc2nc3ccccc3n2C)c1OC (stereo not shown)	23.7
COc1ccc(C(=O)NNC(=O)CNC(=O)C2CCCCC2)cc1	14
COc1ccc(NC(=O)N2CCN(c3cccc(C(F)(F)F)c3)CC2)cc1	-1.89
CC(C)[C@H](NC(=O)N1c2ccccc2NC(=O)[C@@H]1C(C)C)C(=O)N[C@@H](Cc1c[nH]c2ccccc12)C(=O)O	3.11

Compound	hERG current change (%, negative = inhibition) at 10uM [%]
O=c1oc2ccccc2c(N2CCCCC2)c1CN1CCCCC1	-18.4
COC(=O)CSc1nc2c(c(=O)n(C)c(=O)n2C)n1CCC(C)C	-5.54
COc1cc(OC)c(N2CC34C=CC(O3)C(C(=O)O)C4C2=O)cc1Cl (stereo not shown)	4.99
FC(F)(F)c1ccc2c(c1)nnn2C1CCN(Cc2nnnn2Cc2ccccc2)CC1	-50.9
COc1ccc(C2C(C(=O)N3CCN(c4ccccn4)CC3)CCC(=O)N2c2ccc(OC)cc2)cc1 (stereo not shown)	-47.3
O=C(CCc1nc(-c2ccccc2F)no1)NCCN1CCOCC1	6.22
Cc1sc2ncn(CC(=O)NCCCN3CC(C)CC(C)C3)c(=O)c2c1S(=O)(=O)N1CC(C)CC(C)C1 (stereo not shown)	-32.1
CN1CCN(c2c(/C=N/O)c3ccccc3n2C)CC1	-51.5
CC1CCCC(C)N1CCCNC(=O)c1csc2c1CCCCC2 (stereo not shown)	-49.3
CCOc1ccccc1C1CC(=O)Nc2cc(OC)c(OC)cc21 (stereo not shown)	13.2
CC(=O)N1c2ccc(S(=O)(=O)NCC3CCC(C(=O)NCc4ccc(C)o4)CC3)cc2CC1C (stereo not shown)	-3.13
CCOc1ccc(N(CC(=O)NC(C)(C)C)C(=O)c2ccco2)cc1	-1.84
O=C(Nc1cc(C(F)(F)F)ccc1Cl)C(Sc1cccc[n+]1[O-])c1ccccc1 (stereo not shown)	-14.5
CC1CN(Cc2ccccc2)c2nc3c(c(=O)n(C)c(=O)n3C)n2C1 (stereo not shown)	-36.1
Cc1cccc(NC(=O)CN2C(=O)S/C(=C\c3ccccn3)C2=O)c1	30.2
COc1ccc(OCC(=O)Nc2cccc(-c3nc4ccccc4[nH]3)c2)cc1	-55.9
COCc1c(C(=O)N2CCN(Cc3ccc4c(c3)OCO4)CC2)oc2ccccc12	-40.8
O=C(C1CCCN(c2ncnc3c2nc2n3CCCCC2)C1)N1CCN(c2ccccc2F)CC1 (stereo not shown)	-72
Cc1ccc(NC(=O)CS(=O)CC(=O)NC2CCN(Cc3ccccc3)CC2)c(C)c1 (stereo not shown)	-3.54
COCCn1c(SC(C)C(=O)Nc2ccc(Cl)cn2)nnc1-c1ccncc1 (stereo not shown)	4.13
COc1ccc(N2C(=O)CCC(C(=O)Nc3ccccn3)C2c2ccc(OC)c(OC)c2)cc1 (stereo not shown)	8.15
CCn1c(SCC(=O)Nc2c(C)n(C)n(-c3ccccc3)c2=O)nc2c1c(=O)n(C)c(=O)n2C	18.2
O=C(NCC1CCCO1)C(c1ccc(F)cc1)N(CCCN1CCOCC1)C(=O)c1ccc(-c2ccccc2)[nH]1 (stereo not shown)	-26.2

Compound	hERG current change (%, negative = inhibition) at 10uM [%]
COc1ccc(N(CC(=O)Nc2ccccc2C(=O)N2CCCC2)S(C)(=O)=O)cc1	27.7
Cc1ccc(C(=O)N2CCCC(C(=O)Nc3cccc(-c4ccc(F)cc4)c3)C2)cn1 (stereo not shown)	-29.1
COC(=O)c1c(NC(=O)CSc2nccn2C)sc(C)c1C	-15.8
CC(C)(C)c1csc(NC(=O)c2cccnc2)n1	13.6
CN(CC(=O)Nc1ccc(F)c(F)c1F)C(=O)C1CCC1	9.13
CCN(CC)c1ccc(NC(=O)CN2CCN(c3nc(C)cc(C)n3)CC2)cc1	-21.7
O=C(CSc1nc2ccccc2c(=O)n1-c1ccccc1Cl)NC1CCS(=O)(=O)C1 (stereo not shown)	6.55
O=[N+]([O-])c1ccccc1Oc1ccc(S(=O)(=O)N2CCOCC2)cc1	-63.8
O=[N+]([O-])c1ccc2cn(-c3ccccc3)nc2c1	-0.226
Cc1ccc(CNC(=O)CN2CCN(Cc3ccc(C)cc3)C2=O)cc1	-26.5
Cc1cccc(N2CCC(N3CCN(C4CCCCC4)C(CCO)C3)CC2)c1C (stereo not shown)	-42.7
CN(C)CCn1c(=S)[nH]c2ccc(Cl)cc2c1=O	-21.7
Cc1ccc(NC(=O)C2CCC(=O)N2C(=O)OCc2ccccc2)cc1 (stereo not shown)	-23.5
C=CCn1c(COc2cccc3ccc(C)nc23)nnc1SCC(=O)OC	-0.175
COc1ccc(S(=O)(=O)N(Cc2ccccc2)c2ccccc2C(=O)O)cc1	31.8
COc1ccc(OC)c(S(=O)(=O)NC(C)c2ccc(-n3ccnc3)cc2)c1 (stereo not shown)	-25.1
CS(=O)(=O)c1ccccc1C(=O)NCCC(c1ccccc1)c1ccccc1	-51.9
CSCc1ccc(C(=O)NC2CC(C)(C)Cc3c2cnn3-c2ccc(F)cc2)o1 (stereo not shown)	-56.5
S=C(Nc1ccc(Cl)cc1)N(CCCN1CCOCC1)Cc1cccs1	-32.4
CCN(CC)c1ccc(C2C(C(=O)OCCOC(C)C)=C(C)NC3=C2C(=O)CCC3)cc1 (stereo not shown)	-12.3
COC(=O)Cn1c(CN2CCOCC2)nc2c1c(=O)[nH]c(=O)n2C	3.43
CCn1cc(C(=O)NCC(OC)OC)c(=O)c2cc(S(=O)(=O)N3CCCC3)ccc21	10.3
